Data reported in PubChem BioAssay (NCI).
The panel holds about 79,000 compounds, 15% with a hit somewhere; the sample as a whole holds those more often. Activity calls are given as the source filed them. Rule as the data show it: active = growth inhibition above about 70%; inactive = the rest.

Legend:
[1] = NCI Yeast Anticancer Drug Screen. Data for the wt1 strain (AID 149);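 also: 0% = growth of vehicle-treated wt1 cultures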; settings: S. cerevisiae wt1 strain (SPY 50644) growth inhibition, stronger effect = higher value
How it was run: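 Compounds are added to wt1 yeast cultures. Growth is then measured. Inhibition is expressed relative to vehicle-treated controls.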

[2] = NCI Yeast Anticancer Drug Screen. Data for the rad50EPP+ strain (AID 151);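 also: 0% = growth of vehicle-treated control cultures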; settings: S. cerevisiae rad50 mutant strain, stronger effect = higher value
How it was run: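 Vehicle-normalised growth inhibition; rad50EPP+ yeast strain, altered in DNA damage repair, compound-treated.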

[3] = NCI Yeast Anticancer Drug Screen. Data for the rad50 strain (AID 155);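 also: 0% = growth of vehicle-only cultures of the same strain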; settings: S. cerevisiae rad50 strain growth inhibition, stronger effect = higher value
How it was run: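 Inhibition values express reduced yeast growth in compound-treated cultures relative to vehicle-treated controls.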

[4] = NCI Yeast Anticancer Drug Screen. Data for the mec2-1 strain (AID 157); settings: S. cerevisiae mec2-1 strain, stronger effect = higher value
How it was run: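 Mutant yeast (mec2-1) grown with compound; growth inhibition relative to vehicle control reported.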

[5] = NCI Yeast Anticancer Drug Screen. Data for the rad14 strain (AID 159);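 also: 0% = growth of vehicle-treated control cultures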; settings: S. cerevisiae rad14 strain growth inhibition, stronger effect = higher value
How it was run: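 A mutant yeast strain defective in DNA damage repair is treated with compound; inhibition of its growth is scored against untreated, vehicle-exposed cultures.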

[6] = NCI Yeast Anticancer Drug Screen. Data for the sgs1 mgt1 strain (AID 161);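 also: 0% = growth of cultures given vehicle only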; settings: S. cerevisiae sgs1 mgt1 strain, stronger effect = higher value
How it was run: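 This yeast growth screen uses a strain with defined DNA-repair lesions; compound-treated growth is compared with vehicle-treated growth.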

[7] = NCI Yeast Anticancer Drug Screen. Data for the CLN2oe strain (AID 163);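 also: 0% = growth of vehicle-only control cultures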; settings: S. cerevisiae CLN2oe strain, stronger effect = higher value
How it was run: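 Compounds are applied to yeast harbouring a defined cell-cycle control change; reduced growth compared with vehicle-treated controls gives the value.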

[8] = NCI Yeast Anticancer Drug Screen. Data for the cln2 rad14 strain (AID 165);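 also: 0% = growth equal to vehicle treated cultures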; settings: S. cerevisiae cln2 rad14 strain, stronger effect = higher value
How it was run: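 Readout is yeast growth inhibition versus vehicle-treated controls, using a strain with cln2 and rad14 alterations exposed to compound.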

[9] = NCI Yeast Anticancer Drug Screen. Data for the bub3 strain (AID 167); settings: S. cerevisiae bub3 mutant strain, stronger effect = higher value
How it was run: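 Steps: expose the mutant yeast strain to compound; grow alongside vehicle-treated cultures; measure growth; express inhibition against the vehicle cultures.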

[10] = NCI Yeast Anticancer Drug Screen. Data for the wt2 strain (AID 169);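 also: 0% = growth of vehicle-treated yeast cultures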; settings: S. cerevisiae wt2 strain growth inhibition, stronger effect = higher value
How it was run: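 Against vehicle-treated controls, the growth of yeast exposed to each compound was compared, and the inhibition was recorded.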

[11] = NCI Yeast Anticancer Drug Screen. Data for the mlh1 strain (AID 171);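 also: 0% = growth of vehicle-treated control cultures of the same strain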; settings: S. cerevisiae mlh1 strain growth inhibition, stronger effect = higher value
How it was run: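 Measured: yeast growth. Reference: vehicle-treated controls. Organism: strain with a defined alteration affecting DNA damage repair or cell cycle control, treated with compound.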

[12] = NCI Yeast Anticancer Drug Screen. Data for the sgs1 strain (AID 173);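 also: 0% = growth of vehicle-only control cultures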; settings: S. cerevisiae sgs1 mutant, stronger effect = higher value
How it was run: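 Each compound was added to cultures of the altered yeast strain. Growth was recorded, and inhibition was derived by comparison with vehicle controls.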

[13] = NCI Yeast Anticancer Drug Screen. Data for the rad18 strain (AID 177); settings: S. cerevisiae rad18 mutant growth inhibition, stronger effect = higher value
How it was run: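 Vehicle-treated cultures served as the baseline for scoring compound-induced growth inhibition in DNA-repair-mutant yeast.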

[14] = at 5.0 µM (retest, dose inferred, filed as 0.5)
[15] = at 50.0 µM (retest, dose inferred, filed as 5.0)

Measured: growth inhibition

Cc1ccc(S(=O)(=O)N/N=C/c2c(O)ccc3ccccc23)cc1
inactive: [1]; at 1.2 µM -8% | [1]; at 3.7 µM -15% | [1]; at 11.0 µM 37% | [1]; at 33.0 µM 59% | [2]; at 1.2 µM -6% | [2]; at 3.7 µM 3% | [2]; at 11.0 µM -16% | [2]; at 33.0 µM -8% | [2]; at 100.0 µM 24% | [3]; at 1.2 µM 19% | [3]; at 3.7 µM 10% | [3]; [14] 36% | [4]; at 1.2 µM -1% | [4]; at 3.7 µM 1% | [4]; [14] 53% | [4]; at 11.0 µM 55% | [4]; at 33.0 µM 66% | [5]; at 1.2 µM -14% | [5]; at 3.7 µM -14% | [5]; at 11.0 µM 59% | [6]; [14] -10% | [7]; at 1.2 µM -17% | [7]; at 3.7 µM 8% | [7]; at 11.0 µM 52% | [7]; at 33.0 µM 58% | [8]; [14] 21% | [9]; at 1.2 µM 17% | [9]; at 3.7 µM 34% | [9]; [14] 37% | [9]; at 11.0 µM 55% | [10]; at 1.2 µM -5% | [10]; at 3.7 µM -9% | [10]; at 11.0 µM 43% | [11]; at 1.2 µM -30% | [11]; at 3.7 µM -42% | [11]; at 11.0 µM 49% | [11]; at 33.0 µM 56% | [12]; at 1.2 µM 26% | [12]; at 3.7 µM 42% | [13]; at 1.2 µM 8% | [13]; at 3.7 µM 17%
active: [1]; at 100.0 µM 84% | [3]; at 11.0 µM 79% | [3]; at 33.0 µM 82% | [3]; [15] 86% | [3]; at 50.0 µM 79.9% | [3]; at 100.0 µM 78% | [4]; [15] 79% | [4]; at 50.0 µM 79.5% | [4]; at 100.0 µM 79% | [5]; at 33.0 µM 73% | [5]; at 100.0 µM 83% | [6]; [15] 91% | [7]; at 100.0 µM 71% | [8]; [15] 89% | [9]; at 33.0 µM 70% | [9]; [15] 85% | [9]; at 100.0 µM 77% | [10]; at 33.0 µM 81% | [10]; at 100.0 µM 88% | [11]; at 100.0 µM 78% | [12]; at 11.0 µM 76% | [12]; at 33.0 µM 80% | [12]; at 100.0 µM 87% | [13]; at 11.0 µM 87% | [13]; at 33.0 µM 87% | [13]; at 100.0 µM 83%

O=c1[nH]cc(F)c(=O)[nH]1
active: [2]; at 11.0 µM 73% | [2]; at 33.0 µM 92% | [2]; at 100.0 µM 96% | [3]; at 33.0 µM 77% | [3]; [15] 89% | [3]; at 50.0 µM 93.2% | [3]; at 100.0 µM 91% | [4]; [15] 96% | [5]; at 100.0 µM 77% | [6]; [15] 95% | [8]; [15] 73% | [9]; [15] 81% | [10]; at 33.0 µM 86% | [10]; at 100.0 µM 95% | [11]; at 33.0 µM 72% | [11]; at 100.0 µM 93% | [12]; at 11.0 µM 79% | [12]; at 33.0 µM 92% | [12]; at 100.0 µM 96% | [13]; at 100.0 µM 86%
inactive: [1]; at 1.2 µM -1% | [1]; at 3.7 µM -1% | [1]; at 11.0 µM 9% | [1]; at 33.0 µM 34% | [1]; at 100.0 µM 64% | [2]; at 1.2 µM 4% | [2]; at 3.7 µM 31% | [3]; at 1.2 µM 2% | [3]; at 3.7 µM 17% | [3]; [14] 26% | [3]; at 11.0 µM 43% | [4]; at 1.2 µM 11% | [4]; at 3.7 µM 12% | [4]; [14] 26% | [4]; at 11.0 µM 14% | [4]; at 33.0 µM 14% | [4]; at 50.0 µM 53.7% | [4]; at 100.0 µM 9% | [5]; at 1.2 µM 1% | [5]; at 3.7 µM 10% | [5]; at 11.0 µM 17% | [5]; at 33.0 µM 54% | [6]; [14] 53% | [6]; at 50.0 µM 49.6% | [7]; at 1.2 µM 21% | [7]; at 3.7 µM 23% | [7]; at 11.0 µM 21% | [7]; at 33.0 µM 19% | [7]; at 100.0 µM 18% | [8]; [14] 17% | [8]; at 50.0 µM 66.7% | [9]; at 1.2 µM 6% | [9]; at 3.7 µM 7% | [9]; [14] 2% | [9]; at 11.0 µM 5% | [9]; at 33.0 µM 19% | [9]; at 50.0 µM 44.6% | [9]; at 100.0 µM 3% | [10]; at 1.2 µM 1% | [10]; at 3.7 µM 17% | [10]; at 11.0 µM 58% | [11]; at 1.2 µM 4% | [11]; at 3.7 µM 8% | [11]; at 11.0 µM 23% | [12]; at 1.2 µM 10% | [12]; at 3.7 µM 44% | [13]; at 1.2 µM 0% | [13]; at 3.7 µM 10% | [13]; at 11.0 µM 46% | [13]; at 33.0 µM 68%
